# “And” between values parts separate entries of the source, which are not always exact repeats. Identical values can stand only once. The source made the active and inactive calls.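 Rule for the calls, unless noted: active = compounds whose cell count with miR-34 switched on is under 0.7 times the count with it off; inactive = the rest.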
# Legend:
# [1] = sensitizers of A549 cells to miR-34 induction, primary screen, imaging, A549 dox-inducible miR-34, nuclei and caspase counts (AID 1347080); conditions: A549 miR-34 inducible, Hoechst nuclei count, 48 h; note: test concentration not given here
# [2] = survival rescue of mitochondrial mutant cells in low glucose, primary screen, MELAS cybrids, Rieske KO mouse fibroblasts, CellTiter-Glo (AID 1508586;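 active = mean z-score across replicates of 1.96 or higher in either the MELAS or the Rieske mutant cell line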;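 note: test concentration not given here; z relative to plate mean and SD of compound and empty wells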)
# [3] = viability rescue of complex I mutant cybrids, primary screen, cell-based, galactose medium, ATP luminescence (AID 1645843;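 active = z-score of at least 1.8 in each of two replicates, scored against plate mean and spread of sample wells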;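 note: positive z means more ATP and so rescue of galactose-driven cybrid death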); conditions: complex I mutant cybrid cells, 72 h, stronger effect = higher value
# [4] = stronger effect = lower value, cell number ratio, induced over uninduced
# [5] = measured here: relative caspase fold change +Dox/-Dox
# [6] = measured here: total cells with miR-34 induction, stronger effect = lower value
# [7] = measured here: total cells without miR-34 induction
# [8] = MELAS cybrid survival, CellTiter-Glo 48 h, stronger effect = higher value
# [9] = Rieske KO mouse fibroblast survival, CellTiter-Glo 72 h
Structure (SMILES),"fold change [1, 4]","fold change [1, 5]","cell count [1, 6]","cell count [1, 7]","z-score [2, 8]","z-score [2, 9]",z-score [3]
O=S(=O)(O)CCN1CCOCC1,0.906 (inactive),0.601,8760,9670,-0.907 (inactive),-0.75,0.715 (inactive)
CCCCCCCCCCCCCCCC(=O)NCC(=O)O,0.908 (inactive),1.05,9030,9940,-0.0953 (inactive),0.105,1.27 (inactive)
CCOc1cc(CC(=O)NC(CC(C)C)c2ccccc2N2CCCCC2)ccc1C(=O)O (stereo not given),0.993 (inactive) and 0.919 (inactive),2 and 0.721,8780 and 7660,8840 and 8340,-0.382 (inactive),0.561,1.65 (inactive)
CN1CCN(Cc2ccc3nonc3c2)CC1CCO (stereo not given),0.893 (inactive),1.09,8970,10000,-0.262 (inactive),-0.13,-0.35 (inactive)
NNC(=O)c1ccc(-c2ccccc2Cl)o1,0.826 (inactive),0.386,7740,9360,0.702 (inactive),-0.293,0.765 (inactive)
CC(Nc1nc(N)nc2[nH]ncc12)c1ccc(Cl)cc1 (stereo not given),0.895 (inactive),1.28,7110,7940,-0.461 (inactive),-0.503,-0.575 (inactive)
O=S(=O)(O)c1cccc2cccc(Nc3ccccc3)c12,0.946 (inactive),0.486,8990,9500,-0.258 (inactive),-0.0194,0.715 (inactive)
NCC1OC(OC2C(CO)OC(OC3C(O)C(N)CC(N)C3OC3OC(CO)C(O)C(O)C3N)C2O)C(N)C(O)C1O (stereo not given),0.908 (inactive),0.282,9400,10400,0.577 (inactive),-0.435,0.725 (inactive)
CSc1ccccc1C(=O)N1CCc2[nH]nc(COc3ccccc3)c2C1,0.941 (inactive),0.435,8390,8920,-0.515 (inactive),0.374,1.12 (inactive)
CC(NC(CCc1ccccc1)C(=O)O)C(=O)N1CCCC1C(=O)O (stereo not given),0.974 (inactive) and 0.933 (inactive),2.22 and 0.554,9670 and 8080,9920 and 8660,0.277 (inactive),0.0621,0.69 (inactive)
c1ccc(-c2noc(-c3cccc4cccnc34)n2)nc1,0.892 (inactive),1.13,7790,8740,-0.283 (inactive),1.05,0.93 (inactive)
O=C(O)CCc1c(C(=O)O)[nH]c2cc(Cl)cc(Cl)c12,0.85 (inactive),0.683,8390,9880,0.688 (inactive),0.122,0.585 (inactive)
O=C1CN(c2ncnc3nc[nH]c23)CCN1CCc1ccccc1,0.93 (inactive),1.88,8450,9080,-0.834 (inactive),-0.816,-0.58 (inactive)
O=C(O)c1cnn(-c2ccccc2)c1,0.883 (inactive),0.82,8690,9840,-0.738 (inactive),0.631,1.16 (inactive)
Cc1nonc1CN(C)c1ncnc2nc[nH]c12,0.907 (inactive),0.714,9230,10200,-0.379 (inactive),-0.0852,-0.565 (inactive)
CC(=O)NCC(=O)N1CCN(Cc2ccc3c(c2)OCO3)C(=O)C1,0.905 (inactive),1.72,8860,9790,0.0526 (inactive),-0.343,-0.565 (inactive)
CCC(C)(C)c1nnc(NC(=O)NCc2ccco2)s1,0.9 (inactive),1.07,8900,9890,0.377 (inactive),-0.396,3.32 (active)
CNc1nc(-c2cccc(OC)c2)ncc1F,0.868 (inactive),1.04,8700,10000,0.0888 (inactive),-0.0676,-0.485 (inactive)

Structure (SMILES),"fold change [1, 4]","fold change [1, 5]","cell count [1, 6]","cell count [1, 7]","z-score [2, 8]","z-score [2, 9]",z-score [3]
CC(C)n1cc(-c2cc(C(=O)N(C)Cc3ccncc3)c3cc(F)ccc3n2)cn1,0.953 (inactive),1.49,7910,8290,-1.09 (inactive),0.3,-0.295 (inactive)
CC(=O)N1CCCC(Cn2cnc3scc(-c4cc(C)ccc4C)c3c2=O)C1 (stereo not given),0.917 (inactive),1.14,8240,8990,-0.328 (inactive),-0.378,0.155 (inactive)
NS(=O)(=O)c1ccc(C(=O)NCCn2cccn2)cc1,0.945 (inactive),1.97,9500,10100,-0.281 (inactive),-0.563,-0.555 (inactive)
Nc1ccc(CCC(=O)O)cc1,0.96 (inactive),0.255,9320,9710,0.558 (inactive),-0.0102,1.27 (inactive)
O=c1c2nccnc2ncn1Cc1scnc1-c1ccccc1,0.893 (inactive),0.515,8870,9940,-0.26 (inactive),-0.294,-0.445 (inactive)
COc1ccc(C=CC(=O)O)cc1O,0.917 (inactive),0.34,9250,10100,0.642 (inactive),-0.171,0.285 (inactive)
CC(=O)c1sc(Nc2ccccc2)nc1C,0.911 (inactive),0.648,8310,9120,3.09 (active),-0.213,0.63 (inactive)
CN(C)CCOc1ccc(C(=C(CCCl)c2ccccc2)c2ccccc2)cc1,0.778 (inactive) and 1.03 (inactive),1.46 and 0.374,3730 and 7050,4790 and 6850,-0.446 (inactive),-0.000629,-1.88 (inactive)
CCn1c2ccccc2c2cc(CNC)ccc21,0.848 (inactive),0.773,7330,8640,0.644 (inactive),-0.0619,-0.915 (inactive)
CN1CCC(CN(C)Cc2ccc(-c3nc(-c4ccncc4)cc(=O)[nH]3)cc2)CC1,0.939 (inactive),1.26,9330,9930,0.0899 (inactive),0.164,-0.495 (inactive)
O=C(NCCc1nc2ccc(F)cc2[nH]1)c1cnccn1,0.896 (inactive),1.56,8500,9500,0.845 (inactive),-0.308,-0.435 (inactive)
COc1ccccc1-c1noc(Cc2ccc3c(c2)OCO3)n1,0.864 (inactive),2.45,7680,8890,0.0213 (inactive),1.35,1.62 (inactive)
Cc1nsc(NC(=O)N2CCC(C(O)CC(C)C)CC2)n1 (stereo not given),0.832 (inactive),2.21,6540,7860,0.507 (inactive),-0.186,-0.63 (inactive)
NC(=O)c1cncc(Br)c1,0.888 (inactive),0.503,8870,9990,0.375 (inactive),-0.195,0.76 (inactive)
Nc1cccc(-c2cccc(OCc3ccccc3)c2)n1,0.803 (inactive),1.74,7230,9010,-0.19 (inactive),-0.156,-0.555 (inactive)
COc1cccc2c(=O)n(C(C)Cn3cccn3)cnc12 (stereo not given),0.936 (inactive),1.36,9030,9650,-0.113 (inactive),-1.21,-0.305 (inactive)
COc1ccc2c(C(=O)N(C)Cc3nonc3C)cc(-c3cnn(C)c3)nc2c1,0.963 (inactive),1.42,8090,8400,-0.189 (inactive),-0.423,-0.54 (inactive)
